In PubChem BioAssay AID624416 (The Scripps Research Institute Molecular Screening Center, 2012):
Out of some 360,000 compounds screened, about 1,500 (0.42%) were called active. What follows is part of a selection rich in actives, with near analogues and random picks from the rest. A number with no mark means an inactive call. Rule as the data show it: active = inhibition above about 8.5%; inactive = the rest.

System: HIV-1 gp120 / PG9 antibody interaction
Assay: small molecules engaging PG9 antibody – biochemical, TR-FRET, primary screen (AID 624416)
Conditions: TR-FRET gp120-PG9 antibody binding; at 6.7 µM; hits give high values

| Compound | inhibition |
| --- | --- |
| CN1CCCCC(NC(=O)C(C)(C)C)C1=O (stereo not drawn) | -1.72% |
| CN1CCc2nc(SC(C(=O)O)c3ccccc3)c(C#N)c(-c3cccs3)c2C1 (stereo not drawn) | 1.9% |
| Nc1ccc(-c2nnc(-c3ccc(-c4ccccc4)cc3)o2)cc1 | 9.48% (active) |
| COC(=O)c1ccc(CN2C(=O)[C@]3(OCCC=C[C@H]3C)c3c(Br)cccc32)cc1 | 0.64% |
| O=C(NCc1ccccc1)[C@H]1CCCN1C(=O)[C@H]1CCCN1C(=O)N1CCOCC1 | -0.88% |
| COc1ccc(-n2nc3c(c2NC(=O)c2ccc(N4C(=O)CCC4=O)cc2)CSC3)cc1 | 0.18% |
| CCOc1ccc2cc(C#N)c(SCC(=O)OC)nc2c1 | 33.3% (active) |
| COC(=O)C1=C(C)NC(=S)NC1c1ccc(OC)cc1 (stereo not drawn) | -0.48% |
| O=C(NCCc1ccccn1)c1ccc(COc2ccccc2)o1 | -2% |
| Cc1cc(C#N)c(SCC(N)=O)nc1-c1ccc(F)cc1 | -0.54% |
| COC(=O)[C@]12C[C@H](CC(=O)NCc3ccc(OC)c(OC)c3)C(=O)N(Cc3ccccc3)C1=C[C@H](C(C)C)O[C@@H]2C1CC1 | -0.45% |
| O=C1C(=O)N(CCN2CCOCC2)C(c2ccccn2)/C1=C(/O)c1ccc(Cl)cc1 (stereo not drawn) | 0.67% |
| COC(=O)C1=C(C)N(Cc2ccccc2C(F)(F)F)C(=NCC2CC2)NC1c1cccc(Cl)c1 (stereo not drawn) | -1.5% |
| COc1ccc(-c2ccccc2C2Cc3nnccc3CN2C(=O)Nc2ccccc2)cc1 (stereo not drawn) | -1.16% |
| CCOc1cc2ccccc2cc1C(=O)Nc1ccccn1 | 12.2% (active) |
| CC(C)[C@@H](C)/C=C/[C@@H](C)[C@H]1CC[C@@H]2[C@]1(C)CCC1[C@]23C=C[C@]2(C[C@@H](O)CC[C@]12C)N(c1ccc([N+](=O)[O-])cn1)O3 (stereo partly drawn) | -1.14% |
| COc1ccc(-n2nnnc2-c2nc3ccccc3s2)cc1 | 14.4% (active) |
| CCCCNC(=O)CSc1nc2n[nH]c(C)c2c(=N)n1-c1cccc(Cl)c1C | 20.8% (active) |
| COC(=O)[C@]1(Cc2ccccc2)NC=C(C(=O)c2ccccc2)[C@@H]1c1cccc(OC)c1 | -1.25% |
| Fc1cc(F)c2nc(Nc3nc4c(F)cccc4s3)sc2c1 | 12.7% (active) |
| CCc1ccc(C2=CC(=O)CC(C)(C)C2=O)cc1 | -0.98% |

| Compound | inhibition |
| --- | --- |
| CCOC(=O)c1cccc(NC(=O)CCn2nnc3ccccc32)c1 | 1.35% |
| O=C(NCc1ccccc1)[C@@H]1CCCN1C(=O)[C@@H](NS(=O)(=O)c1ccc(F)cc1F)C1CCCCC1 | -0.43% |
| N#Cc1ccc(OCCCN2CCC(C(O)(c3ccccc3)c3ccccc3)CC2)c(F)c1 | 1.27% |
| Cc1cc2c3ccccc3[nH]c(=O)n2n1 | 0.66% |
| C=CCN1C(=O)N(Cc2ccccc2)c2ccccc2S1(=O)=O | -0.26% |
| COc1ccc(-n2nnnc2SCC(=O)NCc2cccs2)cc1 | 0.22% |
| CCOc1cc(NC(=O)c2ccccc2C(=O)O)c(OCC)cc1NC(=O)c1ccccc1F | -7.45% |
| Cc1ccc(N)cc1CN1CCN(c2ncc(Cc3ccccc3)cn2)CC1 | -3.21% |
| CN[C@H]1C[C@H]2c3[nH]c4c(-c5ccccc5)cccc4c3CCN2C(=O)[C@H]1[C@H](C)O | -0.87% |
| COc1ccc(CCNC(=O)CSc2nc(C)nc3c2oc2ccccc23)cc1OC | -0.52% |
| COc1cccc(-n2c(SCC(=O)c3c[nH]c4ccccc34)nc3ccccc3c2=O)c1 | 35.5% (active) |
| CC(=O)C1=C(C)N(Cc2ccc(Cl)cc2)C(=S)NC1c1ccc(F)cc1 (stereo not drawn) | -2.38% |
| N#Cc1c(N)nc2c3c(sc(=N)c2c1N)NC(=O)CC3c1ccccc1Cl (stereo not drawn) | 36.3% (active) |
| COc1ccc(S(=O)(=O)Nc2ccc3c(c2)C(=O)N([C@H](C)CO)C[C@H](C)[C@@H](CN(C)C)OCCCC[C@H](C)O3)cc1 | -0.42% |
| Nc1ccn([C@@H]2O[C@H](C(=O)N[C@H]3CCCCNC3=O)[C@@H](O)[C@H]2O)c(=O)n1 | -0.25% |
| CCN(CC)CCNC(=O)c1ccc(NS(=O)(=O)c2ccc3c(c2)OCCO3)cc1 | -1.11% |
| CC(=O)Nc1ccc(C(=O)CSc2nc3ccc(C)cc3[nH]2)cc1 | -0.81% |
| O=C1C(=O)N(CCN2CCOCC2)C(c2cccc(Cl)c2)/C1=C(/O)c1ccc2c(c1)OCO2 (stereo not drawn) | 30.6% (active) |
| Nc1ncnc2c1ncn2[C@@H]1O[C@H](C(=O)N[C@@H](CCc2ccccc2)C(=O)N2CCCN(Cc3cccs3)CC2)[C@@H](O)[C@H]1O | 0.34% |
| CCOC(=O)/C=C/c1ccccc1O | 0.44% |
| COCCNC(=S)N(C)[C@H]1C[C@H]2c3[nH]c4ccccc4c3CCN2C[C@H]1[C@H](C)O | -0.82% |

| Compound | inhibition |
| --- | --- |
| C[C@H]1CN([C@@H](C)CO)C(=O)CCCn2nncc2CO[C@@H]1CN(C)C(=O)Nc1ccc(N2CCN(C)CC2)cc1 | -0.47% |
| OC(c1ccccc1)(c1ccccc1)C1CCN(CCCOc2ccc(-c3ccsc3)cc2)CC1 | 1.88% |
| Cn1c(SCC(=O)Nc2ccc(Br)cc2F)nnc1-c1ccco1 | 2.43% |
| CC(C)(C)c1ccc(S(=O)(=O)NCC2CCN(C(=O)C(=O)c3cc4ccccc4o3)CC2)cc1 | -1.81% |
| COc1ccc(S(=O)(=O)N2CCC(C(=O)N3CCCC3)CC2)cc1C | -0.08% |
| CCOc1cc(C2C(C(=O)OC)=CN(C3CCCC3)C=C2C(=O)OC)cc(Br)c1O | 62.6% (active) |
| COc1ccc(CCNC(=O)C2CCN(c3nn4c(=O)cc(C)nc4s3)CC2)cc1OC | 2.38% |
| C[C@@H]1ON(C)[C@H]2C[C@H]3c4cc(N5CCOCC5)ccc4CCN3C[C@@H]12 | -1.04% |
| COCc1[nH]nc2c1C(c1ccccc1)N(c1ccccc1)C2=O (stereo not drawn) | 0.32% |
| O=C(CSc1nc(C2CC2)nc2ccccc12)Nc1ccc2c(c1)OCCO2 | -1.48% |
| COC(=O)Cc1nnn2c1[C@H](C)[C@H](c1ccccc1[N+](=O)[O-])OCC2 | 0.5% |
| C#CC(C)(C)NC(=O)c1cnc(-c2ccccc2)nc1-c1ccccc1 | -1.56% |
| COc1ccc(C(=O)COC(=O)C(O)c2ccccc2)c(OC)c1 (stereo not drawn) | -2.12% |
| CC(=O)c1cc(C#N)c(SCC(=O)Nc2nccs2)nc1C | 15.3% (active) |
| CCCn1c(N)c(C(=O)CSc2nc3ccccc3c(=O)n2-c2ccc(OC)cc2)c(=O)[nH]c1=O | -1.09% |
| O=C(C1=C(O)C(=O)N(Cc2ccccc2)C1c1ccco1)c1ccco1 (stereo not drawn) | 17.9% (active) |
| CCCCNc1cccc2c1S(=O)(=O)N[C@@H](C)CO2 | -0.83% |
| COc1ccc(NC(=O)CC(NC(C)c2ccccc2)C(=O)O)cc1 (stereo not drawn) | -1.77% |
| Clc1cccc2c1C1CC2CCN1Cc1ccccc1 (stereo not drawn) | -1.15% |
| CCOC(=O)c1c(C)[nH]c(C(=O)COc2ccc3c(c2)OCO3)c1C | 3.13% |
| O=C(COC(=O)c1ccc2c(c1)OCCO2)NCc1ccccc1Cl | 9.13% (active) |

| Compound | inhibition |
| --- | --- |
| CCN1C(=O)N[C@@H]2C[C@H](C(=O)N3CCCC3)[C@H](C)[C@H](c3ccccc3)C[C@@H]21 | -1.63% |
| CC1(C)Cc2ccccc2-c2[nH]c(=S)[nH]c(=O)c21 | 35% (active) |
| O=C(C1=C(O)C(=O)N(Cc2ccccc2)C1c1cccnc1)c1ccco1 (stereo not drawn) | 7.52% |
| C=CCn1c(=NC(=O)c2cccs2)sc2cc(NC(C)=O)ccc21 | 10.5% (active) |
| CCCNC(=O)CSc1nc(Cc2ccccc2)nc2ccccc12 | 0.37% |
| COC(=O)C1=C(C)N(Cc2cccc(C(F)(F)F)c2)C(=NCc2cccc(C(F)(F)F)c2)NC1c1ccccc1C(F)(F)F (stereo not drawn) | -0.87% |
| COC(=O)C1=CN(Cc2ccc(OC)cc2)C=C(C(=O)OC)C1c1ccc(O)c(OC)c1 | -1.15% |
| NNc1nc2c(Cl)cccc2s1 | -3.22% |
| COc1ccc(CCNC(=O)CSc2nc(-c3ccc(OC)c(OC)c3)ccc2C#N)cc1 | 16% (active) |
| CCCOc1ccc(C2C(C(=O)c3ccc(C)o3)=C(O)C(=O)N2CCCn2ccnc2)cc1 (stereo not drawn) | 54.6% (active) |
| CN1C(=O)C2CC(O)C(SC3CC4C(=O)N(C)C(=O)C4CC3O)CC2C1=O (stereo not drawn) | 0.46% |
| COc1ccc(C2/C(=C(/O)c3ccc4c(c3)CC(C)O4)C(=O)C(=O)N2Cc2ccncc2)cc1 (stereo not drawn) | 2.5% |
| CC1(C)OC(=O)C2=C(CC(CCc3ccccc3)OC2c2ccc(Cl)cc2)O1 (stereo not drawn) | 1.11% |
| OC(c1nnc(-c2ccccc2)o1)c1cccs1 (stereo not drawn) | -1.12% |
| O=C(O)Cn1cnc2c(NCc3ccccc3)ncnc21 | 1.02% |
| C[C@H](O)[C@@H]1C(=O)N2CCc3c([nH]c4c(-c5ccc6c(c5)OCO6)cccc34)[C@@H]2C[C@@H]1N(C)C(=O)c1ccco1 | -1.4% |
| CC(NS(=O)(=O)c1ccc(Cl)cc1)C(=O)Nc1ccc2c(c1)OCCO2 (stereo not drawn) | 0.53% |
| Cc1ccc(NC(=O)N2c3ccccc3SC2c2ccco2)c(C)c1 (stereo not drawn) | 0.01% |
| CCOc1cccc(NC(=O)Cn2nc(-c3ccc4c(c3)OCCO4)ccc2=O)c1 | 9.11% (active) |
| CC(C)CNc1cccc2c1S(=O)(=O)N[C@H](C)CO2 | -0.69% |
